Shown are actives, neighbours in structure and some others; about 27% of the full set was active somewhere.
CYP2C19 inh: human CYP2C19 inhibition; AID 778; P33261; inhibition, % at 5 µM; CYP2C19 Supersomes, luciferin-H EGE luminescence, 30 min; 21% of 96,000 active;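 active means CYP2C19 inhibition above a set limit at 5 µM in the primary screen, cut at about 50% in these data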;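 further: plate controls were negative control wells for no effect and 2.5 mM tranylcypromine positive control for full effect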
sEH activator: soluble epoxide hydrolase (human) activation. P34913. purified human sEH enzymatic activity, activator screen. activation, % at 2 µM. 0.04% of 91,000 active; in the data active means activation above about 37%
Target sequence (P34913 whole entry, looked up): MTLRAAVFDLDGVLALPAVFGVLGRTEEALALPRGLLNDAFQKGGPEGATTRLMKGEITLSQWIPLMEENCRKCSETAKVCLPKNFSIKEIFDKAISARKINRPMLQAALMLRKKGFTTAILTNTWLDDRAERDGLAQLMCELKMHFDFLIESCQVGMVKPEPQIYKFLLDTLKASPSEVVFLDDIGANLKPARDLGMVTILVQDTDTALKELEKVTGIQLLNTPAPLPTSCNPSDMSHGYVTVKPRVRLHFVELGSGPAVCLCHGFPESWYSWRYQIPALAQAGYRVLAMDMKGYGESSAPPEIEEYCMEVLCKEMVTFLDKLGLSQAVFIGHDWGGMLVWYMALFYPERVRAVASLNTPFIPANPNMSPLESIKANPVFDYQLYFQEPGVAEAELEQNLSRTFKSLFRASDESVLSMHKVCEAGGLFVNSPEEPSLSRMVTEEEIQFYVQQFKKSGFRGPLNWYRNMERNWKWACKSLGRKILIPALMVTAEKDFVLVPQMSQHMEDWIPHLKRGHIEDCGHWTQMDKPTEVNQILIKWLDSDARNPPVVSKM
CYP2C9 activ: activators of human CYP2C9; P11712; recombinant CYP2C9, luciferin-H conversion, luminescence; active compounds read high; factor 1 = untreated enzyme, 0 = blocked; activation factor at 5 µM; 1.4% of 96,000 active; AID 1024;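 active means activation factor of 2 or more for CYP2C9 at a 5 µM dose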;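 further: 0 = sulfaphenazole-blocked wells and 1 = vehicle-only wells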
CYP2C19 act: increases human CYP2C19 enzyme activity; P33261; recombinant CYP2C19, luciferin-H EGE luminescence; active compounds read high; 0 = fully inhibited enzyme, 1 = untreated enzyme; activation factor at 5 µM; 96,000 tested, under 10 active;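 active means activation factor of at least 2 at 5 µM in the primary screen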;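 further: 0 = wells with 2.5 mM tranylcypromine and 1 = vehicle-only wells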
CYP2C9 inh: blocks human cytochrome P450 2C9; 20% of 96,000 active; inhibition, % at 5 µM; CYP2C9 Supersomes, luciferin-H conversion, luminescence;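 active means blocking of liver enzyme CYP2C9 beyond about 50% at 5 µM, limit read from the data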
sEH inhibitor: soluble epoxide hydrolase (human) inhibition | recombinant human sEH enzymatic activity assay | inhibition, % at 2 µM | 0.34% of 91,000 active; in the data active means inhibition above about 80%
Active calls of the source: *; · = not tested or not shown.

SMILES	CYP2C19 inh	sEH activator	CYP2C9 activ	CYP2C19 act	CYP2C9 inh	sEH inhibitor
Cc1oc(-c2ccccc2F)nc1CS(=O)(=O)CC(=O)NC1CCCC1	14	·	0.5	0.9	52*	·
O=C(CN1CCSCC1)N1CCc2[nH]c3ccc(Br)cc3c2C1	93*	-2	0.2	0.1	81*	3
Cc1scc(C(=O)NCc2ccco2)c1-c1ccccc1	61*	·	0.5	0.4	46	·
CCN1C(=O)C(Cc2nc3ccccc3c(=O)n2-c2ccccc2)c2ccccc21 (stereo unspecified)	35	-24	0.6	0.7	42	26
Cn1c(SCc2ccccc2F)nnc1-c1cnccn1	62*	-6	1	0.4	-4	4
COc1ccc(C(=O)Nc2cc(C)c3c(=O)oc4ccccc4c3n2)cc1	-8	-6	0.9	1.1	5	4
O=C(N1CCN(c2ccccn2)CC1)N1c2ccccc2Sc2ccccc21	90*	1	0.1	0.1	88*	1
Cc1cccc(NC(=S)NC(=O)CCc2ccccc2)c1	34	0	0.9	0.7	6	4
FC(F)(F)c1cc(-c2ccco2)nc(NCc2cccnc2)n1	85*	·	0.3	0.2	66*	·
CC(C)(C)NC(=O)CN(Cc1cccnc1)C(=O)c1csnn1	28	7	0.9	0.7	10	-6
COC(=O)Oc1ccc(/C=N/NC(=O)CN(c2ccccc2Cl)S(C)(=O)=O)cc1OC	34	14	0.4	0.7	63*	-14
COc1nc2ccccc2c(=O)n1OCC(C)C	82*	·	0.8	0.2	19	·
C=CCC1c2cccc(C(=O)OC)c2C(=O)N1c1ccccc1 (stereo unspecified)	38	12	0.9	0.6	12	-8
Nc1cccc2c1C(=O)N(C(=O)c1ccc(S(=O)(=O)N3CCCCCC3)cc1)C2=O	29	-6	0.4	0.7	57*	7
CC1CCN(C(=O)CN2C(=O)C(C)(C)Oc3ccc(C(=O)NC4CCCC4)cc32)CC1	14	10	0.5	0.9	49	-9
CC1=C(C(=O)Nc2ccccc2)C(c2ccncc2)C(C#N)=C(SCC(=O)NC2CC2)N1 (stereo unspecified)	85*	·	0.2	0.1	77*	·
Cc1ccsc1/C=N/N1CCN(c2ccccc2)CC1	23	2	2.1*	0.8	-105	-3
Cc1ccc(-c2nc3ccccc3c(=O)n2CCCN2CCOCC2)cc1	-11	12	1	1.1	-3	-11
C=CCn1cc(/C=N\NC(=O)c2cc3c(ccc4ccccc43)o2)c2ccccc21	17	28	0.4	0.8	62*	-32
Cc1ccccc1-n1c(SCC(=O)c2cc(C)n(C)c2C)nnc1-c1cccnc1	67*	-1	0.4	0.3	62*	-4
O=C(NC1CCCCCCC1)c1ccc(CNc2c(N3CCOCC3)c(=O)c2=O)cc1	20	·	0.6	0.8	44	·
Nc1cc2c(cc1C(=O)c1ccc(Cl)cc1)OCCO2	61*	6	0.3	0.4	70*	-5
CC(Oc1ccccc1F)C(=O)Nc1ccc2ccccc2c1 (stereo unspecified)	·	-2	·	·	·	5
O=C(CCSc1nnc(-c2ccco2)o1)Nc1ccc(Cl)cc1	-3	·	1	1	-4	·
Cc1cccc(-c2noc(CN(C(=O)c3c(-c4ccccc4Cl)noc3C)C(C)C)n2)c1	91*	·	0.4	0.1	63*	·
SMILES	CYP2C19 inh	sEH activator	CYP2C9 activ	CYP2C19 act	CYP2C9 inh	sEH inhibitor
Cc1nc2cc(C(F)(F)F)ccc2n1C1CCN(C(=O)N2CCOCC2)CC1	9	0	0.7	0.9	27	-1
CC1(C(=O)O)Cc2ccccc2C(=O)O1 (stereo unspecified)	0	-5	1	1	-3	7
CCNC(=O)NC(=O)CSc1nc2ccccc2n1CCOC	22	6	0.4	0.8	61*	-4
Cc1onc(-c2ccccc2Cl)c1C(=O)N1C=CC(C(F)(F)Cl)=NCC1	56*	14	0.7	0.4	32	-11
COc1ccc(/C=C/C(=O)c2sc(-c3ccc(Cl)cc3)nc2C)cc1	7	14	0.6	0.9	45	-14
CCC(CC)NC(=O)COC(=O)c1cccc(C)c1O	16	15	1.1	0.8	-12	-17
CC(C)CCn1nnnc1C(c1ccc(F)cc1)N1CCC(C(N)=O)CC1 (stereo unspecified)	-1	·	0.7	1	28	·
CCOC(=O)C1=C(C)NC(=O)NC1c1cccc(OC)c1OCc1ccccc1Cl (stereo unspecified)	24	-11	0.9	0.8	9	14
CCOC(=O)C1CCN(C(=O)C2CCN(S(=O)(=O)c3cccc4cccnc34)CC2)CC1	6	15	2.3*	0.9	-129	-13
CC(Oc1ccc(F)cc1)C(=O)Nc1ccc2ccccc2c1 (stereo unspecified)	4	6	0.8	1	23	-6
O=C(CSc1nc2ccccc2[nH]1)Nc1ccc(F)cc1	94*	7	0.2	0.1	84*	-5
CCOC(=O)Nc1sc(C)nc1-c1ccccc1	61*	0	0.8	0.4	18	-2
N#CCCNC(=O)CCN1CCCCC1	12	2	1.2	0.9	-15	0
Cc1nnsc1SCC(=O)O	-7	-4	1.2	1.1	-16	4
CCOc1ccc(NC(=O)CSC2=C(C#N)C(c3ccc4c(c3)OCO4)CC(=O)N2)cc1 (stereo unspecified)	17	·	0.8	0.8	24	·
CCc1nn(-c2ccccc2)c(N)c1-c1ccc(OC)c(OC)c1	3	-11	1.7	1	-68	11
Cc1ccc(N2C(=O)C3CC(c4ccccc4)=C4C5C=CC(C6C(=O)N(c7ccc(C)cc7C)C(=O)C56)C4C3C2=O)c(C)c1 (stereo unspecified)	13	-2	0.2	0.9	85*	4
Cc1nn(C)cc1/C=N\NC(=O)c1ccc2c(c1)c(C)c(C)n2Cc1ccccc1	76*	-6	0.2	0.2	83*	7
O=C(Cn1c(=O)oc2cc(S(=O)(=O)N3CCCC3)ccc21)N1CCCC1	9	-3	0.8	0.9	20	2
O=C(O)CN1C(=O)SC(Nc2ccccc2C(=O)O)C1=O (stereo unspecified)	1	1	1.1	1	-9	-3
CC(C)NC(=O)c1ccc(C2SCC(=O)N2Cc2ccccc2)cc1 (stereo unspecified)	·	-10	·	·	·	14
CCOC(=O)C1CCN(S(=O)(=O)c2cccc(-c3cn4cccc(C)c4n3)c2)CC1	53*	3	0.4	0.5	64*	-3
CCOc1ccc(NC(=O)CSc2nc(C)c3c(c2C#N)CCCC3)cc1	4	-16	1.1	1	-8	19
